# Test results reported in PubChem BioAssay (NCATS).
# Where “and” joins values, the source holds several entries; their conditions need not be identical. Identical values can stand only once. Inconclusive results are not listed. Where a call stands in place of a potency, no number is given. Values without a mark were called inactive. Calls of active or inactive are those of the source. Calls follow the shape of the dose curve; as a rule, active = well fitted curve in the direction sought with a large enough effect; inconclusive = small, poorly fitted or top-dose-only effect, or another doubt; inactive = no such curve, though single readings can be large; an effect the other way counts as inactive or inconclusive. *1 amine or outer side, *2 acyl side, *3 side chain or, on linkers, in order; H or OH if unused. Where a SMILES comes first, the peptide text is derived from it. [ ]: non-standard residue; d: D form. X4 = CC(C)=CCc1cc(C(O)C(N[*:1])C(=O)[*:2])ccc1O
# Tests used:
# [1] = target: Calcium and integrin-binding protein 1 (Homo sapiens) (UniProt Q99828); assay: Primary qHTS for Identification of Calcium Integrin Binding Protein 1 (CIB1) Competitor (AID 1508620);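 also: GST tagged CIB1 binding a fluorescein labelled alphaIIb integrin peptide tracer; top concentration of the series differs between compounds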
# In short: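 CIB1-GST (1 uM final) and compound incubated 15 min at room temperature before adding FITC-alphaIIb peptide tracer (100 nM final). Competition for binding read by fluorescence polarization (ex 480, em 540) after another 15 min at room temperature.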
# [2] = Primary qHTS for inhibitors of nuclear receptor binding SET domain protein 2 (NSD2) in an isogenic RCH-ACV NSD2 p.E1099K mutant (9B) (AID 1645876); also: nearly all actives have a fitted effect of over 70% in size; also: potency is read from the fitted curve at half-maximal effect
# [3] = Primary qHTS for inhibitors of nuclear receptor binding SET domain protein 2 (NSD2) in an RCH-ACV wild type WT cells (2C) (AID 1645877); also: nearly all actives have a fitted effect of over 70% in size; also: potency is read from the fitted curve at half-maximal effect
# Calcium and integrin-binding protein 1 (Homo sapiens), sequence (Q99828 whole entry, looked up): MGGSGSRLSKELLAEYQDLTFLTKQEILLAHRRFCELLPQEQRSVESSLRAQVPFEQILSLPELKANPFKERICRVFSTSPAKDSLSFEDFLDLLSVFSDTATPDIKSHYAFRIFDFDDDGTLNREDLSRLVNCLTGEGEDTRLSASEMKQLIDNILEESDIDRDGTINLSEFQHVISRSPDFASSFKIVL
Structure (SMILES),Potency [1],Potency [2],Potency [3],"activity change, negative = viability loss [2]","activity change, negative = cell killing [3]"
C/C=C/C=C/C(=O)N1CC[C@]23c4ccccc4N[C@H]4N(C)c5cccc6c5[C@@]42CCN([C@H]6C2OC2(C)C)[C@H]13 (some centres not stated),inactive,inactive,inactive,–,–
C=C1CCC[C@]2(C)CC[C@@H](C(=C)C(=O)O)[C@H](O)[C@@H]12,inactive,inactive,inactive,–,–
CCn1cc(NC(=S)Nc2cc(Cl)ccc2OC)c(C(N)=O)n1,inactive,inactive,inactive,–,–
COc1cc(C(=O)OC[C@@]2(O)CO[C@@H](O[C@H]3[C@H](Oc4ccc(C(=O)O)cc4OC)O[C@H](CO)[C@@H](O)[C@@H]3O)[C@@H]2O)ccc1O,inactive,inactive,inactive,–,–
CC1OC(OC2C(C)OC(OC3C(O)C(CO)OC(O[C@H]4CC[C@@]5(C)C(CC[C@]6(C)C5CC=C5C7[C@@H](C)[C@H](C)CC[C@]7(C(=O)O)CC[C@]56C(=O)O)C4(C)C)C3O)C(O)C2O)C(O)C(O)C1O (some centres not stated),inactive,–,–,-0.763% [at 9.23 µM],-0.67% [at 9.23 µM]
O=C(O)Cc1cn(C2OCC(O)C(O)C2O[C@@H]2O[C@H](CO)[C@@H](O)[C@H](O)[C@H]2O)c2ccccc12 (some centres not stated),inactive,inactive,inactive,–,–
C[C@H]1O[C@@H](O[C@H]2CC[C@@]3(C)C(CC[C@]4(C)C3CC=C3C5CC(C)(C)CC[C@]5(C(=O)O)CC[C@]34C(=O)O)C2(C)C)[C@H](O)[C@@H](O)[C@@H]1O (some centres not stated),inactive,inactive,inactive,–,–
C=C1CC23CC1CCC2C12OC(=O)C(C)(CCC1O)C2C3C(=O)O (configuration not stated),inactive,inactive,inactive,–,–
COC(=O)C1=COC(O[C@@H]2O[C@H](CO)[C@@H](O)[C@H](O)[C@H]2O)[C@H]2[C@@H]1[C@H](OC(=O)CCc1ccc(O)cc1)C[C@]2(C)O (some centres not stated),inactive,inactive,inactive,–,–
COC(=O)C1=CO[C@@H](O[C@@H]2O[C@H](CO)[C@@H](O)[C@H](O)[C@H]2O)[C@H]2[C@@H]1C=C[C@@]21C=C([C@H](C)O)C(=O)O1,inactive,inactive,inactive,–,–
C[C@@H]1C[C@H]2O[C@@H]2/C=C\C=C\C(=O)Cc2c(Cl)c(O)cc(O)c2C(=O)O1,inactive,488 nM (active) and 640 nM (active),275 nM (active) and 640 nM (active),–,–
COC1C(CO)OC(n2cnc3c(=O)[nH]cnc32)C1O (configuration not stated),inactive,inactive,inactive,–,–
CC1(C)CC[C@]2(C(=O)O[C@@H]3O[C@H](CO)[C@@H](O)[C@H](O)[C@H]3O)CC[C@]3(C)C(=CCC4[C@@]5(C)CC[C@H](O[C@@H]6O[C@H](C(=O)O)[C@@H](O)[C@H](O)[C@H]6O)[C@@](C)(CO)C5CC[C@]43C)C2C1 (some centres not stated),inactive,–,–,3.1% [at 9.23 µM],4.55% [at 9.23 µM]
COc1cccc2cc3c(c(O[C@@H]4O[C@H](CO[C@@H]5O[C@H](CO)[C@@H](O)[C@H](O)[C@H]5O)[C@@H](O)[C@H](O)[C@H]4O)c12)C(C)OC3=O (some centres not stated),inactive,inactive,inactive,–,–
CC1=CC(=O)[C@]2(O[C@@H]3O[C@@H](C)[C@H](O)[C@@H](O)[C@H]3OC(=O)/C=C/c3ccccc3)C=CO[C@@H](O[C@@H]3O[C@H](CO)[C@@H](O)[C@H](O)[C@H]3O)[C@H]12,inactive,inactive,inactive,–,–
CC1=C(C)C(=O)OC(C(C)C2CCC3C4CC=C5CC(OC6OC(COC7OC(CO)C(O)C(O)C7O)C(O)C(O)C6O)CC(O)C5(C)C4CCC23C)C1 (configuration not stated),inactive,inactive,inactive,–,–
CC(C)=CCc1cc(C(O)C2NC(=O)CNC(=O)C(Cc3c[nH]c4ccccc34)NC(=O)C3CCCN3C(=O)CNC(=O)C(C(C)C)NC(=O)CNC2=O)ccc1O (configuration not stated) (cyclo(G[X4]GVGPW); configuration not given here),inactive,–,–,-11.5% [at 9.23 µM],-18.5% [at 9.23 µM]
CO[C@@H](C)Cn1c(=O)n(C)c2cnc3ccc(-c4cncc(C(C)(C)O)c4)cc3c21,inactive,166 nM (active),166 nM (active),–,–
Nc1nc2c(ncn2[C@@H]2O[C@H](CO)[C@@H](O)[C@H]2O)c(=O)[nH]1,inactive,inactive,inactive,–,–
COc1cc([C@H]2c3cc(O)c(OC)cc3C[C@@H](CO[C@@H]3O[C@H](CO)[C@@H](O)[C@H](O)[C@H]3O)[C@@H]2CO)ccc1O,inactive,inactive,inactive,–,–
C[C@]12C=C[C@@]3(CCC4[C@](C)(CO)CCC[C@@]4(C)C3CC1)C2 (some centres not stated),inactive,inactive,inactive,–,–
C/C(=C\CC[C@@H](C)[C@H]1CC(O)[C@@]2(C)C3CC[C@H]4C(C)(C)[C@@H](OC5OCC(O)C(O)C5OC5OC(CO)C(O)C(O)C5O)CC[C@@]45C[C@@]35CC(O)[C@]12C)C(=O)O (some centres not stated),inactive,inactive,inactive,–,–
C[C@@H]1O[C@@H](O[C@H]2[C@@H]3C=CO[C@@H](O[C@@H]4O[C@H](CO)[C@@H](O)[C@H](O)[C@H]4O)[C@@H]3[C@@]3(CO)O[C@@H]23)[C@H](OC(=O)/C=C/c2ccccc2)[C@H](O)[C@H]1O,inactive,inactive,inactive,–,–
Cc1cc(Cl)ccc1COc1ccnn1-c1cc(C(=O)O)ccn1,inactive,inactive,inactive,–,–
